# Results taken from publication PMC7862700, “An all-to-all approach to the identification of sequence-specific readers for epigenetic DNA modifications on cytosine”.
# What was measured:
# Assay in all cases: DAPPL (digital affinity profiling via proximity ligation, sequencing); 10 mM Tris-HCl pH 7.5, 50 mM NaCl, 1 mM DTT, 4% glycerol, room temperature, 30 min; GST-TFs on glutathione beads, 16-mer random dsDNA library, 0.1% formaldehyde crosslink after washing; high values mean tight binding
# Settings in all cases: protein: recombinant; tags: N-terminal GST; dsDNA, one strand shown
# ELK1 = target: T1, ELK1 (Homo sapiens, UniProt P19419 1-428)
# T1 sequence: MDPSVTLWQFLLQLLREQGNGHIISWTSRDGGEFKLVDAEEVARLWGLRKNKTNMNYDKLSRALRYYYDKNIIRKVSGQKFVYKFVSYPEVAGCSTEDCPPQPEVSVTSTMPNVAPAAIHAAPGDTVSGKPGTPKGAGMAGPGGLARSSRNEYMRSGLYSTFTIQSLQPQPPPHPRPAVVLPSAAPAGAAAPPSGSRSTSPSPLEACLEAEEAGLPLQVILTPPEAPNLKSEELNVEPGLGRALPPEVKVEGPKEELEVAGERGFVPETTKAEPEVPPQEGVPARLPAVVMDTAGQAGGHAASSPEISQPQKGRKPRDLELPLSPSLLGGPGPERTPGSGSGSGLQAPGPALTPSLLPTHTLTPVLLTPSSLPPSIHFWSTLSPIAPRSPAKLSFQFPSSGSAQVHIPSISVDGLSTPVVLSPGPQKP
# How it was run: (§1)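 Human transcription factors fused to GST were expressed in yeast, captured on glutathione beads, given DNA barcodes and pooled with a GST-only negative control. Pools were incubated with 200 nmole of a 16-mer random double-stranded DNA library in Tris/NaCl/DTT/glycerol buffer at room temperature for 30 min. They were then washed, crosslinked with 0.1% formaldehyde, proximity-ligated (BsaI/T4 ligase, 1 h, 37 °C), PCR-amplified and sequenced on an Illumina NextSeq500. Binding signal is each 6-mer's read frequency for a factor divided by its frequency for the GST control.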
# GABPA = target: T2, GABPA (Homo sapiens, UniProt Q06546 1-454)
# T2 sequence: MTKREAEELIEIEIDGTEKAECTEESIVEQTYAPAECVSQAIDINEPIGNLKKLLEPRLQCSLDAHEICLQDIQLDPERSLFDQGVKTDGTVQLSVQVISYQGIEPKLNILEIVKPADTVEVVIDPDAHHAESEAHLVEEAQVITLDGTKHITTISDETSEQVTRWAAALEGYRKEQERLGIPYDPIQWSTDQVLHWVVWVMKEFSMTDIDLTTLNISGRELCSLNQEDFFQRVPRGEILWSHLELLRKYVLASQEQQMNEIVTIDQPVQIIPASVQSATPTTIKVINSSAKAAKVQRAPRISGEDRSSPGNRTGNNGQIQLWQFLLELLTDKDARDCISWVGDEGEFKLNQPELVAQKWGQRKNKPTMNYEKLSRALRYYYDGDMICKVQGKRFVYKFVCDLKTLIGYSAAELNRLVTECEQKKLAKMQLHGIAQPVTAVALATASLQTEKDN
# How it was run: as §1
# ELF3 = target: T3, ELF3 (Homo sapiens, UniProt P78545 1-371)
# T3 sequence: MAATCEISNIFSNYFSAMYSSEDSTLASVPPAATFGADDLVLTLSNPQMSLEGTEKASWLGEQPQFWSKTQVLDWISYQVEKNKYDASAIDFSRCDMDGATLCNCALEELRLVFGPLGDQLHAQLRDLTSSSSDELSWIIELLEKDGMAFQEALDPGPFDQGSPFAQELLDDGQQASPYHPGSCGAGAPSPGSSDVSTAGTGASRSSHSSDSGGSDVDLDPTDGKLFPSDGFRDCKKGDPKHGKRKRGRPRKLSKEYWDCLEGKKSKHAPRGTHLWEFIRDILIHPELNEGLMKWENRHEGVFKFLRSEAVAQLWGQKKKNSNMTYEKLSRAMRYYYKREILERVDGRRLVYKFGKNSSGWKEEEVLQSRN
# How it was run: as §1
# CRX = CRX (Homo sapiens, UniProt O43186 1-299)
# How it was run: as §1
# ETV1 = ETV1 (Homo sapiens, UniProt P50549 1-477)
# How it was run: as §1
# ERF = target: T4, ERF (Homo sapiens, UniProt P50548 1-548)
# T4 sequence: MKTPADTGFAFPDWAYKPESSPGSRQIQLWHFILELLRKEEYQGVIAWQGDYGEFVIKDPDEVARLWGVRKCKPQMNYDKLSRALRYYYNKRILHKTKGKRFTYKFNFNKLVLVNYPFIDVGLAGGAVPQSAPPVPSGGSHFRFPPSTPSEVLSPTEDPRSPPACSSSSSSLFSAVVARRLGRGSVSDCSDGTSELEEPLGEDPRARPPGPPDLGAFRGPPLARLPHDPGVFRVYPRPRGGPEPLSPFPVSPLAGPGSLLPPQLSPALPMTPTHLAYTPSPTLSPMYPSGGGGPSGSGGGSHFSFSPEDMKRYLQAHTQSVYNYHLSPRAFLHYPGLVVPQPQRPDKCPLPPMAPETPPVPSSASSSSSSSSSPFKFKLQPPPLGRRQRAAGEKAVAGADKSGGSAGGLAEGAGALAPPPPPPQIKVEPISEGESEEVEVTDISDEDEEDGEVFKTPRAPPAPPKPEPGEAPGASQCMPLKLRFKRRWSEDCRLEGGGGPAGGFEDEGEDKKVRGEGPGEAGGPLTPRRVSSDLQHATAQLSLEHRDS
# How it was run: as §1
# SPDEF = target: T5, SPDEF (Homo sapiens, UniProt O95238 1-335)
# T5 sequence: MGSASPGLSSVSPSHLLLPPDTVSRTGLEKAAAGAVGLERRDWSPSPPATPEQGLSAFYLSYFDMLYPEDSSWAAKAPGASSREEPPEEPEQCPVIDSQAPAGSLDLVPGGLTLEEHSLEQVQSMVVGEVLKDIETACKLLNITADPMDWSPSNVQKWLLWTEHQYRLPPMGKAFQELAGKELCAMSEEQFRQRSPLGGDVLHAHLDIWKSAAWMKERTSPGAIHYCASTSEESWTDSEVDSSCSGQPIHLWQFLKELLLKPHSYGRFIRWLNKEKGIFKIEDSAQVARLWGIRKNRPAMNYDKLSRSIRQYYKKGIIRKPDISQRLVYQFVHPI
# How it was run: as §1
# ELF5 = target: T6, ELF5 (Homo sapiens, UniProt Q9UKW6-2 1-255)
# T6 sequence: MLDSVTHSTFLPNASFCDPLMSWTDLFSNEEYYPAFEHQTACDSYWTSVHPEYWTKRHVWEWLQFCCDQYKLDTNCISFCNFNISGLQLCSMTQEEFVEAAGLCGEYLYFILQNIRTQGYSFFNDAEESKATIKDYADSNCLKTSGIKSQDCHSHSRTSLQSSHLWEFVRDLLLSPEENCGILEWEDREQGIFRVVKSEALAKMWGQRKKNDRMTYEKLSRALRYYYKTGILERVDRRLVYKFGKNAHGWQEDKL
# How it was run: as §1
# ETV6 = ETV6 (Homo sapiens, UniProt P41212 1-452)
# How it was run: as §1
# ELF1 = ELF1 (Homo sapiens, UniProt P32519 1-619)
# How it was run: as §1
# ELK4 = target: T7, ELK4 (Homo sapiens, UniProt P28324-2 1-405)
# T7 sequence: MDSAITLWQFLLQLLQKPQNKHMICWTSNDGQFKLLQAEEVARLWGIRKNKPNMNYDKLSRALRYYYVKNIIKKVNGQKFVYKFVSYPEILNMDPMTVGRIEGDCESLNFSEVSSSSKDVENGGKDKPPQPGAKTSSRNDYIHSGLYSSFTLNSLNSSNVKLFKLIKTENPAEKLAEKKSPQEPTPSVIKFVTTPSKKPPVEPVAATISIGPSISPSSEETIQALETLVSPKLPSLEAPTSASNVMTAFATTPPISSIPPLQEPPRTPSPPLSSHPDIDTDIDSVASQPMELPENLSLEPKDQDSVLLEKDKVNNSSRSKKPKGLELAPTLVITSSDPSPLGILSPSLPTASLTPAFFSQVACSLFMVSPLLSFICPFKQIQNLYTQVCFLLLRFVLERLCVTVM
# How it was run: as §1
# ETV2 = target: T8, ETV2 (Homo sapiens, UniProt O00321 1-342)
# T8 sequence: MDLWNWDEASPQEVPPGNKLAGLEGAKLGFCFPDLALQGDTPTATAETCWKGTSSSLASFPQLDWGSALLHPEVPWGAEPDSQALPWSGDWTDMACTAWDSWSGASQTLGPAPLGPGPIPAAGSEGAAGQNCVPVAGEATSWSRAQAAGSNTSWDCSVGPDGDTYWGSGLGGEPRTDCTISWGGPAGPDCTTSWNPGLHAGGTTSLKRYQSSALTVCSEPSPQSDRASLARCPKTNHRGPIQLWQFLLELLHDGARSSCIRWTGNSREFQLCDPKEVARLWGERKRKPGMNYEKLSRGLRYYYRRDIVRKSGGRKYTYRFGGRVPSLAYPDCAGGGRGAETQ
# How it was run: as §1
# ETV3 = target: T9, ETV3 (Homo sapiens, UniProt P41162-2 1-143)
# T9 sequence: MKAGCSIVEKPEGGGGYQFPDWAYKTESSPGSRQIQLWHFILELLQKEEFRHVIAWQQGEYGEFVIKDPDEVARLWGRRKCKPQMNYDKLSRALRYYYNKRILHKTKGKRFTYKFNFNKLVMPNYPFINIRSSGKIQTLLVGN
# How it was run: as §1
# CRX, sequence (O43186 whole entry): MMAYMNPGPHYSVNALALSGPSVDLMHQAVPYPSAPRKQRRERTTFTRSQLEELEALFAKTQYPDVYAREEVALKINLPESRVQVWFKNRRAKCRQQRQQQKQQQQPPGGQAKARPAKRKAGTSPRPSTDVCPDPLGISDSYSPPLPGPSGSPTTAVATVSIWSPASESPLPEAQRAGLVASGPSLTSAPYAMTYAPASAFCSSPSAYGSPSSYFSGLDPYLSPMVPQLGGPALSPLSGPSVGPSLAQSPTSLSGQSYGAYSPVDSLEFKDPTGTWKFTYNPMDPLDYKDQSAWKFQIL
# ELF1, sequence (P32519 whole entry): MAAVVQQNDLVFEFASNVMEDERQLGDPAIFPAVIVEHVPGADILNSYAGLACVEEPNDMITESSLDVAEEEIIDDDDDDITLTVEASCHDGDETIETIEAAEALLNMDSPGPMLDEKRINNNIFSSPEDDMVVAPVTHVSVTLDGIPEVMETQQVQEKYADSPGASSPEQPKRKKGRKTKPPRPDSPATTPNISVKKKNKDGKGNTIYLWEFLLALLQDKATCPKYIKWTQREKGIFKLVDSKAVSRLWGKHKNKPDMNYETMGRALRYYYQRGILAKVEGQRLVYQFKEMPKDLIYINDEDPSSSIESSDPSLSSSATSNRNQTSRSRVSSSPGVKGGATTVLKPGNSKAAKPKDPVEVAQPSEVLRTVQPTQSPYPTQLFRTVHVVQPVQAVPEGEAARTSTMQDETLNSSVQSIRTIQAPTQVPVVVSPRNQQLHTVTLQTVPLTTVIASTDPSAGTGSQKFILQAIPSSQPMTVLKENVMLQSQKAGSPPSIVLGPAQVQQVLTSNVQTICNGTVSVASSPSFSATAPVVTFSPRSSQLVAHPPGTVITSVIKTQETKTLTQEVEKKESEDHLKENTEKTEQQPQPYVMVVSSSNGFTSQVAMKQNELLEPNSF
# ETV1, sequence (P50549 whole entry): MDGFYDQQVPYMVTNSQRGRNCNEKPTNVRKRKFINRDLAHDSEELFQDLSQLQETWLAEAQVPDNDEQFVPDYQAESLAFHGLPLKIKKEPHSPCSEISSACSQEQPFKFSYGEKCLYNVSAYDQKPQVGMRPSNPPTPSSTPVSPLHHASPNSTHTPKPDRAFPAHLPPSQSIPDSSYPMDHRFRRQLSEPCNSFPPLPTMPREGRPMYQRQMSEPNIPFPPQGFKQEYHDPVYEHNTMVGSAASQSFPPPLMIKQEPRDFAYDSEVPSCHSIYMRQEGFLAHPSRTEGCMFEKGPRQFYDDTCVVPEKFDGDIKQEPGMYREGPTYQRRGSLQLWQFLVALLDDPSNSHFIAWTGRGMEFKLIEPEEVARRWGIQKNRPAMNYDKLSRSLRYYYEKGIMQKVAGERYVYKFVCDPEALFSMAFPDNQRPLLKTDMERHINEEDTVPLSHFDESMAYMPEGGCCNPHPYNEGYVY
# ETV6, sequence (P41212 whole entry): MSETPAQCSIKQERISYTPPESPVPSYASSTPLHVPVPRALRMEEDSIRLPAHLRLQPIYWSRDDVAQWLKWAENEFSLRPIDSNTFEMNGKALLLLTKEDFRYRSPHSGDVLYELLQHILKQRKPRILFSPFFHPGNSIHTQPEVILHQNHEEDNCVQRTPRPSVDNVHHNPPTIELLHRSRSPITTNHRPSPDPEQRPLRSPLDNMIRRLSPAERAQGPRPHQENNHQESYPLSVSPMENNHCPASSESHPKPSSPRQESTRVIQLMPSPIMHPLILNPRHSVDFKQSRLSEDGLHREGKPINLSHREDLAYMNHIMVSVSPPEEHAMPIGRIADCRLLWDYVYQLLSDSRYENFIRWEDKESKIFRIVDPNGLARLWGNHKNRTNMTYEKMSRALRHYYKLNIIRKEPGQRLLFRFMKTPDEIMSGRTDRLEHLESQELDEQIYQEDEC
sequence,measurement,setting,value
AGGTAA,binding signal,ELK1,"1.03 fold enrichment (6-mer frequency, TF over GST control)"
same,binding signal,GABPA,"1.02 fold enrichment (6-mer frequency, TF over GST control)"
same,binding signal,ELF3,"1.11 fold enrichment (6-mer frequency, TF over GST control)"
same,binding signal,CRX,"1.14 fold enrichment (6-mer frequency, TF over GST control)"
same,binding signal,ETV1,"1.02 fold enrichment (6-mer frequency, TF over GST control)"
same,binding signal,ERF,"1.06 fold enrichment (6-mer frequency, TF over GST control)"
same,binding signal,SPDEF,"1 fold enrichment (6-mer frequency, TF over GST control)"
same,binding signal,ELF5,"1.01 fold enrichment (6-mer frequency, TF over GST control)"
same,binding signal,ETV6,"1.02 fold enrichment (6-mer frequency, TF over GST control)"
TCAGTA,binding signal,ELF1,"1.01 fold enrichment (6-mer frequency, TF over GST control)"
same,binding signal,ELK4,"1.01 fold enrichment (6-mer frequency, TF over GST control)"
same,binding signal,ETV2,"1.03 fold enrichment (6-mer frequency, TF over GST control)"
same,binding signal,ELF3,"1.08 fold enrichment (6-mer frequency, TF over GST control)"
same,binding signal,CRX,"1.07 fold enrichment (6-mer frequency, TF over GST control)"
same,binding signal,ETV3,"1.03 fold enrichment (6-mer frequency, TF over GST control)"
TGTTAG,binding signal,ELK4,"1.13 fold enrichment (6-mer frequency, TF over GST control)"
same,binding signal,ETV2,"1.03 fold enrichment (6-mer frequency, TF over GST control)"
same,binding signal,ELF3,"1 fold enrichment (6-mer frequency, TF over GST control)"
same,binding signal,SPDEF,"1.03 fold enrichment (6-mer frequency, TF over GST control)"
